A short description of assay [1]: qHTS Assay for Lipid Storage Modulators (AID 1519). The settings on record: Drosophila S3 cells, BODIPY lipid droplet/cell ratio, laser cytometry; measured here: lipid channel max response; cells loaded with oleic acid. Put shortly: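 Cells seeded at 5,000 per well were treated with compounds over a concentration series and loaded with oleic acid (400 uM, as added). Lipid droplet fluorescence (488 nm excitation, 500-530 nm channel) was read by laser-scanning cytometry and normalized to 20 uM Triacsin C.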

Assay [2] in a line: Counterscreen for APE1 Inhibitors: Fluorescent Dye Displacement Validation Assay (AID 1707).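 Note: plate controls were ThO with dsDNA and no compound for no effect and ThO without dsDNA for full effect.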 The settings on record: fluorescent dye displacement from DNA; series mostly up to 57.1 µM. The essentials:
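Endpoint fluorescence read at 480 nm excitation / 540 nm emission; DNA-binding compounds lower signal by displacing 250 nM Thiazole Orange from 50 nM dsDNA containing a tetrahydrofuran abasic site, Tris-HCl pH7.5 buffer with NaCl and MgCl2.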

Assay [3] in a line: qHTS for differential inhibitors of proliferation of Plasmodium falciparum line 7G8 (AID 1815).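 Note: potency is the fitted concentration of half-maximal effect; parasite growth measured after three days of incubation.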 To be noted: Plasmodium falciparum 7G8 proliferation inhibition; series mostly up to 28.7 µM.
The nature of assay [4]: qHTS for differential inhibitors of proliferation of Plasmodium falciparum line Dd2 (AID 1882).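 Note: plate controls were DMSO vehicle for no effect and 0.29 µM artemisinin for full effect; nearly all actives have a fitted effect of over 65% in size.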 To be noted: Potency: Plasmodium falciparum Dd2 proliferation inhibition; series mostly up to 28.7 µM. Put shortly: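 SYBR Green DNA fluorescence (ex 485, em 535 nm) after overnight lysis quantifies parasite growth; compound exposure lasted 72 h at 37 C on infected red cells at 2.5% hematocrit, 0.3% parasitemia (final). Artemisinin 0.29 uM and vehicle wells define normalization.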

A short description of assay [5]: qHTS for differential inhibitors of proliferation of Plasmodium falciparum line W2 (AID 1883).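 Note: potency is the fitted concentration of half-maximal effect; parasites grown with compound for 72 h before lysis and staining.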 To be noted: Potency: Plasmodium falciparum W2 proliferation inhibition; series mostly up to 28.7 µM.
For assay [6], the target named is ATP-dependent DNA helicase Q1 (Homo sapiens) (UniProt P46063). The assay is described as follows: qHTS Validation Assay for Inhibitors of RecQ-Like Dna Helicase 1 (RECQ1) (AID 2353).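 Note: plate controls were DMSO vehicle for no effect and enzyme-free control for full effect.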 The settings on record: recombinant RECQ1 helicase DNA unwinding assay; series mostly up to 25.6 µM. Put shortly:
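RECQ1T1 50 nM; forked duplex (20 bp + 30-nt ss tails) 200 nM, ATP 2 mM final; pH 8.0, 2 mM MgCl2, 2.5 ug/ml poly(dI-dC); 15 min compound preincubation; discontinuous kinetic read over 2 h at RT.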

Assay [7] addresses RecQ-like DNA helicase BLM (Homo sapiens) (UniProt P54132). The assay is described as follows: qHTS Validation Assay for Inhibitors of Bloom's syndrome helicase (BLM) (AID 2364).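 Note: plate controls were DMSO vehicle for no effect and enzyme-free control for full effect.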 The settings on record: BLM helicase DNA unwinding, fluorescence, in vitro; series mostly up to 57.1 µM. Put shortly:
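Forked 20-bp duplex substrate (200 nM, TAMRA/BHQ-2) plus 2 mM ATP added after 15 min compound preincubation with 50 nM enzyme, pH 8.0, poly(dI-dC) 2.5 ug/ml. Strand separation followed by fluorescence (525/598 nm) over 2 h, normalized to enzyme-free and DMSO controls.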

Assay [8] can be described thus: Quantitative high throughput screen for delayed death inhibitors of the malarial parasite plastid, 96 hour incubation (AID 488745). Note: % is set by controls: 0 for no effect and ±100 for the full control effect; nearly all actives have a fitted effect of over 70% in size. The settings on record: Plasmodium falciparum growth; series mostly up to 28.7 µM. Put shortly:
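Decreased firefly luciferase luminescence indicates inhibited growth of reporter-integrated P. falciparum after two generations (96 h, 37 C, 5% CO2). Infected erythrocytes at 0.1% parasitemia, 2% hematocrit, in Albumax-supplemented RPMI 1640.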

Assay [9] is described as follows: Quantitative high throughput screen for delayed death inhibitors of the malarial parasite plastid, 48 hour incubation (AID 488752). Note: % is set by controls: 0 for no effect and ±100 for the full control effect; nearly all actives have a fitted effect of over 65% in size. To be noted: Plasmodium falciparum growth; series mostly up to 28.7 µM. Put shortly: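 One-generation (48 h) growth assay: a decrease in luciferase signal from an integrated reporter in P. falciparum-infected red cells (0.1% parasitemia, 2% hematocrit) after compound exposure at 37 C indicates parasite inhibition.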

Assay [10] addresses M-phase phosphoprotein 8 (Homo sapiens) (UniProt Q99549). The experiment in a line: qHTS Validation Assay for Inhibitors for MPP8 Chromodomain Interactions with Methylated Histone Tails (AID 488949).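 Note: AlphaScreen signal from MPP8 chromodomain bound to biotinylated H3K9me3 peptide; top concentration of the series differs between compounds; % is set by controls: 0 for no effect and ±100 for the full control effect; nearly all actives have a fitted effect of over 55% in size.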 To be noted: AlphaScreen MPP8 binding to H3K9me3 peptide; series mostly up to 114 µM. The essentials: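 Disruption of the preformed MPP8–trimethyl-H3K9 peptide complex (both 50 nM, 30 min, RT) is measured after 30 min compound exposure, using AlphaScreen proximity beads; aurintricarboxylic acid titration serves as plate control.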

Assay [11] has as its target Thyrotropin receptor (Homo sapiens) (UniProt P16473). The experiment in a line: qHTS Assay for Antagonists of the Thyroid Stimulating Hormone Receptor (AID 488980). Note: 0% is about no effect. The settings on record: TSHR-expressing cells, cAMP antagonist read-out; series mostly up to 57.5 µM. Put shortly: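 Cells expressing human TSHR (HEK293) are dispensed in HBSS/HEPES containing 70 uM RO 20-1724, compound is added, then TSH at EC80 (4 nM final). Antibody in lysis buffer follows, 30 minutes at room temperature before HTRF detection.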

Assay [12] deals with Thyrotropin-releasing hormone receptor (Homo sapiens) (UniProt P34981). The experiment in a line: qHTS for Small Molecule Agonists and Allosteric Enhancers of Human TRH Receptor: Validation Screen for Agonists (AID 493127;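 active = calcium activation more than 3 SD above the typical response in the agonist read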;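 note: intracellular calcium rise by fluo-8 fluorescence before TRH EC20 addition; 0% is about no effect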). To be noted: TRH receptor agonist cell assay; at 2 µM; stronger effect = higher value. Put shortly: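 Compound-evoked intracellular calcium release in fluo-8-loaded TRHR cells, read kinetically on FDSS (Ex 480/Em 530, 1 s/cycle) after 23 nL pintool transfer. Agonist phase preceded 10 nM TRH EC20 addition.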

The target in assay [13] is Galactokinase (Homo sapiens) (UniProt P51570). The assay is described as follows: qHTS Validation Assay for Inhibitors of Human Galactokinase (GALK) (AID 493189). Note: 0% is about no effect. The settings on record: purified human GALK enzyme activity, qHTS 7-point titration; series mostly up to 57.5 µM. The essentials: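 Compounds were pin-transferred into ATP buffer, then GALK-galactose mix was added (final 5 nM enzyme, 100 uM galactose, 35 uM ATP). After 1 h at room temperature, remaining ATP was measured luminescently.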

The nature of assay [14]: Validation screen for small molecules that induce DNA re-replication in SW480 colon adenocarcinoma cells (AID 504364). Note: 0% is about no effect. To be noted: DNA re-replication phenotype (high-content imaging); series mostly up to 46.1 µM. The essentials: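 Image-based DNA content read-out: Hoechst stain 40 min, total nuclear fluorescence intensity (ex 405 nm, em 500-530 nm) after 48 h compound exposure of 250 SW480 cells/well at 37 C, 5% CO2, versus DMSO vehicle.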

Assay [15] addresses Ubiquitin carboxyl-terminal hydrolase 1 (Homo sapiens) (UniProt O94782). The assay is described as follows: Inhibitors of USP1/UAF1: Pilot qHTS (AID 504865).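 Note: rhodamine fluorescence freed from ubiquitin-rhodamine substrate followed over time; top concentration of the series differs between compounds; % is set by controls: 0 for no effect and ±100 for the full control effect; nearly all actives have a fitted effect of over 35% in size.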 The settings on record: purified USP1/UAF1, Ub-rhodamine cleavage fluorescence; series mostly up to 114 µM. The essentials: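 Kinetic fluorescence assay: 1nM USP1/UAF1, 15 min compound preincubation, then 150nM Ub-Rho; 480/540 nm.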

For assay [16], the target named is DNA dC->dU-editing enzyme APOBEC-3G (Homo sapiens) (UniProt Q9HC16). The experiment in a line: qHTS for inhibitors of Vif-A3G interactions: Validation (AID 588379). Note: 0% is about no effect. To be noted: Vif-A3G protein interaction assay; series mostly up to 46.1 µM. Put shortly:
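Yellow fluorescence (Ex 488, Em 500-530) of Vif-coexpressing HeLa A3G-eYFP cells, scanned by Acumen cytometer, reports blocked A3G degradation. Cells plated at 700/well overnight at 37 deg C before compound addition, then a further overnight compound incubation at 37 deg C.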

Assay [17] relates to Zika virus NS2B-NS3 protease. The assay is described as follows: Primary screen GU AMC qHTS for Zika virus inhibitors (AID 1347154).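 Note: 0% = no-inhibitor control and -100% = no-enzyme control; nearly all actives have a fitted effect of over 70% in size.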 To be noted: Zika NS2B-NS3 unlinked protease, AMC fluorogenic substrate; series mostly up to 54.1 µM. Put shortly: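 Fluorogenic AMC-substrate cleavage by noncovalent NS2B-NS3 protease complex (25 nM, pH 8.0 Tris buffer with Tween 20) followed for 15 minutes at room temperature (~20% conversion). Percent inhibition from ex340/em450 signal change, fitted by 4-parameter Hill equation.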

A short description of assay [18]: Primary qHTS for small molecule stabilizers of the endoplasmic reticulum resident proteome: Secreted ER Calcium Modulated Protein (SERCaMP) assay (AID 1508630). Note: % is set by controls: 0 for no effect and ±100 for the full control effect. The settings on record: SH-SY5Y GLuc-SERCaMP (Gaussia luciferase released on ER calcium loss) secretion, thapsigargin, luminescence; series mostly up to 38.4 µM. The essentials: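 The SH-SY5Y reporter protocol was run at 3 concentrations up to 38.3 uM (primary) or 11 concentrations (follow-up): 16 h compound, 100 nM thapsigargin for 4 h, then extracellular luciferase luminescence.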

The record followed here is PubChem BioAssay (NCATS).

Records with an inconclusive call do not appear. The source made the active and inactive calls. Unless noted, calls come from the whole dose curve; as a rule, active = well fitted curve in the direction sought with a large enough effect; inconclusive = small, poorly fitted or top-dose-only effect, or another doubt; inactive = no such curve, though single readings can be large; an effect the other way counts as inactive or inconclusive.

Sequence of RecQ-like DNA helicase BLM (Homo sapiens) (P54132 whole entry, looked up): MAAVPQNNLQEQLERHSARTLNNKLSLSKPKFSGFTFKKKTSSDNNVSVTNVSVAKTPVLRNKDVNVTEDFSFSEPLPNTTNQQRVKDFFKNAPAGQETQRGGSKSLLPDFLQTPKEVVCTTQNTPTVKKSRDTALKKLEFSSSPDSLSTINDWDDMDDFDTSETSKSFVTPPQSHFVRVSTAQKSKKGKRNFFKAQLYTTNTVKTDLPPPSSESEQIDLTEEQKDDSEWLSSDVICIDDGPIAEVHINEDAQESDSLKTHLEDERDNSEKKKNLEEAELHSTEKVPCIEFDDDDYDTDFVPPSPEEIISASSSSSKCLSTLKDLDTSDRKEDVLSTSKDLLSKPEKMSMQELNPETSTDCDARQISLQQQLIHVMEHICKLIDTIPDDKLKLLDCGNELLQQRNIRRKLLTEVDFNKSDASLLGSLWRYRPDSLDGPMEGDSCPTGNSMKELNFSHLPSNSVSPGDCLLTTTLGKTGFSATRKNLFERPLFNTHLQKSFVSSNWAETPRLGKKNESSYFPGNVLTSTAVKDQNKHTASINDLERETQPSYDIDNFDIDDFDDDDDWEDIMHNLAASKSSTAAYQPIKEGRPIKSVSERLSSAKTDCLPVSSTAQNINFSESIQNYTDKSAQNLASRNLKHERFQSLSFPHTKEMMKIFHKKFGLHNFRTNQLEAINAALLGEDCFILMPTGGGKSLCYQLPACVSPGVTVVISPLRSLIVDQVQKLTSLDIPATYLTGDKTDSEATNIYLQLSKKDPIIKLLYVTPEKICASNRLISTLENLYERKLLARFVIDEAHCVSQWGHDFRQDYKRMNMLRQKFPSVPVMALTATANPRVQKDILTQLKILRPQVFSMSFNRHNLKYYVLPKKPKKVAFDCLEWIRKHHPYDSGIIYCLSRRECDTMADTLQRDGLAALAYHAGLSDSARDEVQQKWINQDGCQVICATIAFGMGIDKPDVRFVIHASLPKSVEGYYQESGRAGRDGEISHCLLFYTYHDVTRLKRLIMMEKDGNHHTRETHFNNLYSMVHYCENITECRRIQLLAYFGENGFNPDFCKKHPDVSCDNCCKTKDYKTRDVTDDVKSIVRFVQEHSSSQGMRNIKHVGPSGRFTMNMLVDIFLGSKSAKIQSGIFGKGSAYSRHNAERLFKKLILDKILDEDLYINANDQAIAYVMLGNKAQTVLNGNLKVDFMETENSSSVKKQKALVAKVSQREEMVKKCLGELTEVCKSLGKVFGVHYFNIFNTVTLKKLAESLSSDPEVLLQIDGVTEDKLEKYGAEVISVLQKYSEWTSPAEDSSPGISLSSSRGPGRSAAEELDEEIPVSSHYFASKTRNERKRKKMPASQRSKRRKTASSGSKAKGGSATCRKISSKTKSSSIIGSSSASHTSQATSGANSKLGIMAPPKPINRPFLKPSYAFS
Sequence of Ubiquitin carboxyl-terminal hydrolase 1 (Homo sapiens) (O94782 whole entry, looked up): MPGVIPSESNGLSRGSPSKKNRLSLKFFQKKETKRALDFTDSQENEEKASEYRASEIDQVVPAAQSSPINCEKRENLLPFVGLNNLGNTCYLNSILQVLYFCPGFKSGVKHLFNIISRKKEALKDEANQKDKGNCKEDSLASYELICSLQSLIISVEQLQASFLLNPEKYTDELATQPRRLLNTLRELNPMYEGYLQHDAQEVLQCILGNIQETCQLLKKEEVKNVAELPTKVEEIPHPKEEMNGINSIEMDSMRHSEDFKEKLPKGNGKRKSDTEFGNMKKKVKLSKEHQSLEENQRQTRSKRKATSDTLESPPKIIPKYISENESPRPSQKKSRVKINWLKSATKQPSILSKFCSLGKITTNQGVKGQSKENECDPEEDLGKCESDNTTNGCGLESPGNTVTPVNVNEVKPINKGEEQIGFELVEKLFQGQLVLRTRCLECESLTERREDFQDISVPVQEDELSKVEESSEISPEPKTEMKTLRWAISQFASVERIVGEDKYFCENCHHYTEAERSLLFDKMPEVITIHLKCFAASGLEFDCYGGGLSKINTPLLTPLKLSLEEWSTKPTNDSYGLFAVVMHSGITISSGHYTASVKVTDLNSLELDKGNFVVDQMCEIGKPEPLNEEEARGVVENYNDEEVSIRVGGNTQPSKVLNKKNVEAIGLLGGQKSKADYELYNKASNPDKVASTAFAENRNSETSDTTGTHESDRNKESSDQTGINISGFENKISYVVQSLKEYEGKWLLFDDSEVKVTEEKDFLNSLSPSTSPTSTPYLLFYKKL
Sequence of Thyrotropin-releasing hormone receptor (Homo sapiens) (P34981 whole entry, looked up): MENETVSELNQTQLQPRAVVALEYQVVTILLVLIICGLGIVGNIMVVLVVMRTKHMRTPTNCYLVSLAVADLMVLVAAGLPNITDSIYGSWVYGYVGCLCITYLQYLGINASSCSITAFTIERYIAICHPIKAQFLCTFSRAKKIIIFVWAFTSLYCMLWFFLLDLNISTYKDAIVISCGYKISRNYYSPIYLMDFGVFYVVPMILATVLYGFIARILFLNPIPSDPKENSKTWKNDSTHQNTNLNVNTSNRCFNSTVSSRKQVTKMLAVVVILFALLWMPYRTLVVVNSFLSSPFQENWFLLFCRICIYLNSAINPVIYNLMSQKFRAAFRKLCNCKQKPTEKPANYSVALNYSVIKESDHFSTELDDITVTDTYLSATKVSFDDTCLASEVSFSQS
Sequence of Thyrotropin receptor (Homo sapiens) (P16473 whole entry, looked up): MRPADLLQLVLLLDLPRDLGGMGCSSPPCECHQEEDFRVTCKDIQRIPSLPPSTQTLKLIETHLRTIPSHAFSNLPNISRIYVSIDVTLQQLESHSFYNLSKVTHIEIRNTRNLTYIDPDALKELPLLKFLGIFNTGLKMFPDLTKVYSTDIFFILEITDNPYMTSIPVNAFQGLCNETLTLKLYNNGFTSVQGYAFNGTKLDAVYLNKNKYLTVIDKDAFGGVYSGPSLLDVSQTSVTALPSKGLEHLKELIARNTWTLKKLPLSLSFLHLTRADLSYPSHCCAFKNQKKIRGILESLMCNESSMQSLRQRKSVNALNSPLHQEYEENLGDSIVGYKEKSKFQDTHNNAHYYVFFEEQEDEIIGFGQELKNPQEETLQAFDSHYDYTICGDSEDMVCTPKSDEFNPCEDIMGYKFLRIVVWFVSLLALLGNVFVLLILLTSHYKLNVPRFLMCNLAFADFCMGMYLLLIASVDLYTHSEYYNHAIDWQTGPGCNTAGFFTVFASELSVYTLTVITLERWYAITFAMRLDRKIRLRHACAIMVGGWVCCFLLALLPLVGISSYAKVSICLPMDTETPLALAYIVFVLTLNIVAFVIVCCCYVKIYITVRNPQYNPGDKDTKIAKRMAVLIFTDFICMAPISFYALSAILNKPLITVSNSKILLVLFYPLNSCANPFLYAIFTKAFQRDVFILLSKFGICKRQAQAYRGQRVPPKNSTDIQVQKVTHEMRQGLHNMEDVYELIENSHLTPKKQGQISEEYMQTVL
Sequence of M-phase phosphoprotein 8 (Homo sapiens) (Q99549 whole entry, looked up): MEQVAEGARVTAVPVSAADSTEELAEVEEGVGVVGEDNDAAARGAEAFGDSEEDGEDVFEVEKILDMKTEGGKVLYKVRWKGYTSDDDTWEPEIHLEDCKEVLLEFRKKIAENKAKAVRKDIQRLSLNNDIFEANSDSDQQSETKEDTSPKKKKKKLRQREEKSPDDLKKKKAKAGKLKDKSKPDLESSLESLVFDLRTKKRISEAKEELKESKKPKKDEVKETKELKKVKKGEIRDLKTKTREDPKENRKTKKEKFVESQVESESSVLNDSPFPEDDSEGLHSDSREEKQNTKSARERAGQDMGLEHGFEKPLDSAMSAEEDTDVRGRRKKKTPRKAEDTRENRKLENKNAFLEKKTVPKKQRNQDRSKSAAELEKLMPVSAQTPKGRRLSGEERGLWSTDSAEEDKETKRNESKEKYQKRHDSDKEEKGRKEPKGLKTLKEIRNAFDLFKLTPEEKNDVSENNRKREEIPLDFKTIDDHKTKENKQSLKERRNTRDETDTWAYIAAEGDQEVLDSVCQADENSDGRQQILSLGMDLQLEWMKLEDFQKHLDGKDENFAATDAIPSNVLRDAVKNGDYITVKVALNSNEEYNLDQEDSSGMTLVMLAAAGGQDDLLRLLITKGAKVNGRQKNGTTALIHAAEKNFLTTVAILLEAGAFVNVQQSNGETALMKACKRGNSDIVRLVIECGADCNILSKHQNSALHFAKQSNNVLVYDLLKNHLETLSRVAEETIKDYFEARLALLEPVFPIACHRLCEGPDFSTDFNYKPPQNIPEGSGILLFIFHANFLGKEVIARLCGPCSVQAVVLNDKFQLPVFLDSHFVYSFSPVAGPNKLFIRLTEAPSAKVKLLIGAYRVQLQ
Sequence of DNA dC->dU-editing enzyme APOBEC-3G (Homo sapiens) (Q9HC16 whole entry, looked up): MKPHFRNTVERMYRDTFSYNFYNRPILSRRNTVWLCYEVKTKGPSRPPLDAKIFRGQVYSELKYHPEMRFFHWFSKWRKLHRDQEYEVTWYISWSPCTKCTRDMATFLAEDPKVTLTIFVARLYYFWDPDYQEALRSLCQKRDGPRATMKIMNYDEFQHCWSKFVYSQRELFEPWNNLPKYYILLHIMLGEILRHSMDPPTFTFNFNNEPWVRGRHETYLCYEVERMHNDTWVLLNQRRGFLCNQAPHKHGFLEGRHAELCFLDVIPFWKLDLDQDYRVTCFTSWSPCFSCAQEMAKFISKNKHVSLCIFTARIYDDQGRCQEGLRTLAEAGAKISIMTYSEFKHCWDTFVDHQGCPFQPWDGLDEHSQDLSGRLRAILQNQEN
Sequence of Galactokinase (Homo sapiens) (P51570 whole entry, looked up): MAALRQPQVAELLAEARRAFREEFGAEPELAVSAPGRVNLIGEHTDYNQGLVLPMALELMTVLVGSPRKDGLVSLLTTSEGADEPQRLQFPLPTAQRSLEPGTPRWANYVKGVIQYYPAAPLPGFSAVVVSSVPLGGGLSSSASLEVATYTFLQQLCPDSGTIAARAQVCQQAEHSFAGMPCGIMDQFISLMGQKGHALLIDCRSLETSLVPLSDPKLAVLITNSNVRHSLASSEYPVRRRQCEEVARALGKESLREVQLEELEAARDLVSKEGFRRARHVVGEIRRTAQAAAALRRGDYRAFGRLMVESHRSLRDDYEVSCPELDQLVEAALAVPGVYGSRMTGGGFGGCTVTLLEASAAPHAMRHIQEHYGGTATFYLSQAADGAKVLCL

In the case of `NCCCCCCNS(=O)(=O)c1cccc2c(Cl)cccc12`, the max response in [1] turned out to be 16.8%. Besides, the Potency result in assay [2], in [4], in assay [6], in assay [7], in [8] and in [9] was “inactive” each time. Moreover, the Potency entry in assay [10], in assay [15], in assay [16], in assay [17] and in [18] was “inactive” throughout. Besides, the Potency in assay [3] was 11.2 µM (active); in [5] it was 12.6 µM (active). Besides, the outcome in [11], in [13] and in assay [14] was inactive. Also, in assay [12], the activation was 2.44% (inactive).
